# CtBP-E1A inh: CtBP/E1A binding inhibition. AlphaScreen GST-E1A/His-CtBP binding, 1536-well; hits give low values. activity change, % (test concentration not listed). hit rate 0.49% among 340,000. AID 651724; note: % is set by controls: 0 for no effect and ±100 for the full control effect
#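 AlphaScreen with 125 nM GST-E1A and 125 nM His-CtBP (5X stocks) in Tris pH 8.0, 300 mM NaCl, BSA, Tween 20, TCEP. Compounds preincubated 2 h at 37 deg C, then glutathione donor/nickel acceptor beads added for 1 h at 37 deg C in dark.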
# GRP78 ERSR act: ER stress response induction in glioma. Potency, µM, for inactives: at the top dose activation, hits mostly activators. hit rate 0.02% among 420,000. U87-MG GRP78 promoter luciferase reporter, 16 h; active = well fitted curve in the direction sought with a large enough effect; inconclusive = small, poorly fitted or top-dose-only effect, or another doubt; inactive = no such curve, though single readings can be large; an effect the other way counts as inactive or inconclusive; note: potency is the fitted concentration of half-maximal effect; series mostly up to about 76 µM; % of control where 0% means no effect; nearly all actives have a fitted effect of over 35% in size
#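 Stably transfected U87-MG glioma cells carrying a GRP78-based luciferase sensor; 16 h compound incubation. Luminescence end-point read 10 min after Bright-Glo addition at room temperature.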
# Six1-Eya2 inh: inhibitors of human Six1/Eya2 interaction | hit rate 0.56% among 360,000 | AlphaScreen GST-Six1/His-Eya2 binding, biochemical; hits give low values | AID 651725 | activity change, % (test concentration not listed) | Q15475+O00167; note: % is set by controls: 0 for no effect and ±100 for the full control effect
# Target sequence (O00167 whole entry, looked up): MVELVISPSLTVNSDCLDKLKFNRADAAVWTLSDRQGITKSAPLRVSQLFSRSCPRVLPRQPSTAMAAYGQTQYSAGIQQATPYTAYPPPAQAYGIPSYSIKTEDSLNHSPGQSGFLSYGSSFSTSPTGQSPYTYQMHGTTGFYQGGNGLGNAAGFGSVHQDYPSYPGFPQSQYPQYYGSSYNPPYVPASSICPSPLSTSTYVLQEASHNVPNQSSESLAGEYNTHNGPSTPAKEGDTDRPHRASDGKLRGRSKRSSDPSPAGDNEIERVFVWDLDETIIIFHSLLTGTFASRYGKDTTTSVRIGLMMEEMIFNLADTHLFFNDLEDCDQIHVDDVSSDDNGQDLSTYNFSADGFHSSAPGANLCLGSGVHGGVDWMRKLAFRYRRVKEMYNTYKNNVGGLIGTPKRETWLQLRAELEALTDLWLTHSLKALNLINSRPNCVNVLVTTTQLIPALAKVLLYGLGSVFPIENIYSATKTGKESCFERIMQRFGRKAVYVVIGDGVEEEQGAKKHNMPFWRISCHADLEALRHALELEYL
# Target sequence (Q15475 whole entry, looked up): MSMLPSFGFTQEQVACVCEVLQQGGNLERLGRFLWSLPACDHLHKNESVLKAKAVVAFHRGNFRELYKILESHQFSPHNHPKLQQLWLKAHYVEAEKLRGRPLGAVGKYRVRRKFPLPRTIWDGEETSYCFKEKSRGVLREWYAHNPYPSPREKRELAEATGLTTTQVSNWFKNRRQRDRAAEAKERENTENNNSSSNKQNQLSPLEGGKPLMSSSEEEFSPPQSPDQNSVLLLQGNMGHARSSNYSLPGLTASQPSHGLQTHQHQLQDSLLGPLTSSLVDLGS
#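 Homogeneous AlphaScreen proximity assay pairing GST-Six1 with His-tagged Eya2 (added as 5X mix: 250 nM and 500 nM) in 50 mM Tris pH 8.0, 300 mM NaCl, 1 mM TCEP. Glutathione donor and nickel acceptor beads; 1 h, 37 °C, dark.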
# RGS4 inhibitor: blocks human RGS4-accelerated GTP hydrolysis; Transcreener GDP fluorescence polarization, RGS4-accelerated GTP hydrolysis; Potency, µM (top dose mostly 114 µM), inactives show at the highest dose activity change, negative = inhibition, most hits filed as inhibitors; hit rate 0.039% among 390,000; active = well fitted curve in the direction sought with a large enough effect; inconclusive = small, poorly fitted or top-dose-only effect, or another doubt; inactive = no such curve, though single readings can be large; an effect the other way counts as inactive or inconclusive; note: potency is the fitted concentration of half-maximal effect; % is set by controls: 0 for no effect and ±100 for the full control effect; nearly all actives have a fitted effect of over 75% in size
#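 MLSMR compounds (23 nl, pin-transferred) preincubated 10 min at room temperature with a 500nM (2x) first reagent, then RGS4 at 900nM (2x) plus Transcreener GDP mix added; fluorescence polarization (620/688 nm) read before and after 90 min at 30 °C.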
# Akt phos inh: inhibitors of Akt phosphorylation; Neuro2A IGF-stimulated pAkt S473 HTRF, 20 min; hits give low values; activity change, % for hits at 50 µM; hit rate 0.32% among 360,000; AID 651550; in the data active = activity change below about -80%; inconclusive = mostly about -51% to -80%; note: % is set by controls: 0 for no effect and ±100 for the full control effect
#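 Neuro2A cells (4,500/well, DMEM with 0.5% FBS) were treated with compound at a single 50 µM final concentration, stimulated with 6 nM IGF for 20 min at 37 °C, and lysed. Phospho-Akt Ser473 was read by HTRF as 665/615 ratio ×10^4.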
# * hit, by the source's call; i = inactive; ? = inconclusive; . = no result given; ! = a repeat was not active; [ ] = another dose, or the depositor's remark. Hits are enriched below; roughly 0.88% of the tested compounds scored in any of these assays. Cut-off read from the data, not from the text of the source, unless noted: active = activity change below about -65%; inconclusive = mostly about -30% to -63%; inactive = weaker than that.
SMILES,CtBP-E1A inh,GRP78 ERSR act,Six1-Eya2 inh,RGS4 inhibitor,Akt phos inh
O=C(O)c1cc2nc(-c3ccc(F)cc3)cc(C(F)(F)F)n2n1,?,-1%,?,18%,i
Cc1ccc(/C=N/n2c(-c3ccccc3)csc2=S)cc1,.,-2%,.,.,.
COc1ccc(-c2nn3c(-c4ccco4)nnc3s2)cc1OC,-86*,-2%,-78*,-2%[11.4 µM],i
c1cncc(OC2CCN(Cc3ccc4c(c3)CN(Cc3nc5ccccc5s3)CCO4)CC2)c1,.,-3%,.,.,.
O=C(CNC(=O)c1ccco1)Nc1ccc(F)c(Cl)c1,18,-4%,3,-26%,i
O=c1cc(-c2ccccc2)oc2cccc(O)c12,0,1%,0,8.4µM*!,i
CCC(=O)Nc1cc(SCCO)cc([N+](=O)[O-])c1,-17,-3%,0,30%,-88%*
CCCCSc1nnc(-c2ccc(NC(C)=O)cc2)n1C,-5,-3%,-7,-41%,i
COc1ccc(CC(N)c2csc(Nc3cccc(OC)n3)n2)cc1 (stereo not given),-21,-7%,-8,.,i
CNC(=S)N/N=C/c1cc(Br)cc(Br)c1O,-97*,-4%,-90*,-48%,i
FC(F)(F)c1ccc(N2CCN(c3ncnc4c3nnn4Cc3ccccc3)CC2)nc1,8,-4%,-1,8%,-86%*
CCCCS(=O)(=O)NC1=NCN(CCOC(=O)c2ccccc2)CN1,3,-3%,-1,-1%,-103%*
O=C(CSc1ccc(Cl)cc1)c1ccco1,0,2%,-24,-48%,-97%*
COc1cccc(-c2nc3cc4c(cc3cc2CN(C(=O)c2cccs2)C2CC2)CCC4)c1OC,.,0%,.,.,.
CCOC(=O)Cc1nnc(NC(=O)c2ccco2)s1,-20,2%,-4,13%,-122%*
O=C(Nc1ccccc1C(=O)O)c1cccc(F)c1,-7,-9%,-11,-13%[11.4 µM],i
CCN1C(=NCc2cccc(Cl)c2)N[C@@H](c2cccc(C(F)(F)F)c2)C(C(=O)OC)=C1C,.,-12%,.,.,.
COc1ccc(NC(=O)Nc2cccc3c2O[C@H](CN(C)S(=O)(=O)c2ccc(OC)cc2)[C@@H](C)CN([C@H](C)CO)C3=O)cc1,-3,0%,-6,4%,i
Cc1cnc(C=NNC(N)=S)c2cccc(N)c12,-2,-6%,-79*,?,i
CCOc1ncccc1C(=O)Nc1cc(C(F)(F)F)ccc1N1CCOCC1,.,-3%,3,31%,i
Cc1cnc(C)c(Nc2nc(C(N)c3ccccc3)cs2)n1 (stereo not given),-66*,-3%,?,.,i
CCc1c(C)nc2c(C#N)c[nH]n2c1=O,-77*,1%,?,-5%,i
CC(O)(COc1ccccc1)c1ccc2c(c1)CN(Cc1cccc3cccnc13)CCO2 (stereo not given),.,-2%,.,.,.
CCOC(=O)c1cc(CC)sc1NC(=O)c1ccc2c(c1)OCCO2,31,-1%,32,-28%[11.4 µM],-113%*
OCc1ccnc2c(O)cccc12,-92*,-2%,-89*,-3%,i
SMILES,CtBP-E1A inh,GRP78 ERSR act,Six1-Eya2 inh,RGS4 inhibitor,Akt phos inh
CCOc1ccccc1N1CCN(Cc2ccco2)CC1,-11,-4%,-14,1%,i
CCOC(=O)C1CCN(C(=O)Cn2ncc3c4ccccc4n(Cc4ccc(F)cc4)c3c2=O)CC1,.,40µM*,.,7%,.
O/N=C(/C[n+]1cccc(Br)c1)c1ccc2ccccc2c1,.,0%,.,.,.
Cc1cc(COc2ccccc2OCCN2CCN(C)CC2)no1,-4,1%,-4,13%,-104%*
N[C@@H](C(=O)O)[C@@H](CC(=O)O)c1ccc(Cl)cc1,.,-3%,.,.,.
CC(C)c1ccc(CNc2ccc(N3CCOCC3)cc2)cc1,-67*,-2%,-72*,?,i
C=CCSc1nnc(C2CCCN(Cc3ccccc3O)C2)n1C (stereo not given),.,-2%,.,.,.
O=C(CSc1nc(-c2ccccc2)nc2c1Cc1ccccc1O2)Nc1ccc(C(=O)O)cc1,-5,-1%,-81*,?,i
COc1ccc(OC)c(Nc2nc(-c3c(C)nc4ncccn34)cs2)c1,-82*,-1%,?,-25%,i
COc1cc(-c2ccc(Cl)cn2)cc2c1OCCN(S(=O)(=O)C[C@]13CC[C@H](CC1=O)C3(C)C)C2,.,-2%,.,.,.
O=[N+]([O-])c1ccc(C=Nc2cccc3ccccc23)s1,-70*,-4%,?,-33%,i
Oc1ccccc1/C=N/Nc1ccccc1,0,?,-15,-22%,i
NC(=O)c1ccc(NC(=O)C2CCCO2)cc1 (stereo not given),-2,-2%,-1,-7%,i
Cc1c(Cl)cccc1Nc1nc(NCCO)c2ccccc2n1,-4,32µM*,1,0%,i
CCCN1CNc2c(c(=O)[nH]c(=S)n2CCc2c(OC)cccc2OC)C1,.,.,.,14%,.
Cc1cc(C)c(S(=O)(=O)N2CCOC2CNC(=O)C(=O)NCCCn2ccnc2)c(C)c1 (stereo not given),?,-5%,-70*,3%,i
COc1cccc(N=Nc2ccc3cccnc3c2O)c1,.,-4%,-91*,-24%,i
CC1CN(Cc2cccn2-c2ncccn2)Cc2cc(Cl)ccc2O1 (stereo not given),.,-3%,.,.,.
Cc1ccc(CNc2nc(C)c(-c3ccn(CCN4CCOCC4)n3)s2)o1,.,-3%,.,.,.
CC(=O)N1CCc2cc(S(=O)(=O)CCC(=O)NCc3ccc(F)cc3)ccc21,-13,14%,3,16%,i
Cc1cccc(OCc2nnc(SCC(=O)Nc3nccs3)o2)c1,-93*,1%,-94*,12%,i
Cc1ccc(CNc2ncnc3sc(C(=O)N4CCC[C@H]4C(N)=O)c(C)c23)o1,.,-6%,.,.,.
COC(=O)c1ccccc1NC(=O)COc1ccccc1C(=O)Nc1ccccc1,.,-2%,.,.,.
NC(N)=NCCCC(N)C(=O)O (stereo not given),.,-3%,.,.,.
COC(=O)c1cccc(NC(=O)c2nn(C)c(=O)c3ccccc23)c1,-85*,4%,-83*,6%,i
Cc1cccc(CNC(=O)c2cnn(-c3nccc(-c4cccs4)n3)c2C2CC2)n1,.,-5%,.,.,.
O=C(O)c1cnc2ccccc2n1,22,2%,16,-39%,i
O=c1[nH]c2ccccc2c2nc3ccccn3c12,?,4%,?,-14%,i
